Measured values from PubChem BioAssay.
Values without a mark were called inactive. For some of these results: Entries with a potency or affinity are not part of this list. Calls of active or inactive are those of the source. Unless noted, no rule for the calls is given here.

Assays:
[1] = antimalarial activity against Dd2 strain (AID 2302;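 active = growth inhibition above 50% at the single 2 µM test dose, taken to imply half-maximal potency below 2 µM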;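 also: 0% = DMSO untreated growth and 100% = chloroquine plus artemisinin killed control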); conditions: P. falciparum Dd2 in RBCs, LDH growth readout, 72 h; at 2 µM; stronger effect = higher value
[2] = HepG2 cytotoxicity, primary screen, cytotoxicity control for P. falciparum antimalarial project, cell-based, ATP luminescence (AID 2303;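 active = inhibition above 50%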;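 also: 0% = DMSO wells and 100% = digitonin-killed cells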); conditions: HepG2 viability, 24-48 h, at 10 µM, stronger effect = higher value
[3] = target: L-lactate dehydrogenase (Plasmodium falciparum (isolate CDC / Honduras)) (UniProt Q27743); assay: PfLDH activity inhibition – cell lysate, 3D7 strain, counter-screen for P. falciparum growth inhibition project (AID 2304);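 also: 0% = vehicle and 100% = reference inhibitor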; conditions: P. falciparum 3D7 crude extract, LDH APAD/NBT absorbance; at 2 µM; stronger effect = higher value
[4] = inhibition of 3D7 malaria parasite growth – strain 3D7 (AID 2306);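 also: 0% = DMSO wells and 100% = chloroquine plus artemisinin control wells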; conditions: P. falciparum 3D7 erythrocytic growth, LDH absorbance, 72 h; at 2 µM; stronger effect = higher value
[5] = target: Calcium-dependent protein kinase 1 (Plasmodium falciparum (isolate 3D7)) (UniProt P62344); assay: PfCDPK1 kinase inhibitors, biochemical, TCAMS library (AID 1159585; cut-off not given, nearly all actives have IC50 up to about 0.98 µM;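 also: inhibitors leave more ATP so luminescence rises with inhibition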); conditions: recombinant PfCDPK1, Kinase-Glo ATP depletion luminescence
[6] = target: Plasmodium falciparum protein kinase 6 (PK6, PF3D7_1337100) (UniProt Q8IDW1); assay: PfPK6 kinase inhibitors, biochemical, TCAMS library (AID 1159586); conditions: recombinant PfPK6, Kinase-Glo ATP depletion luminescence
[7] = target: Protein kinase 7 (PK7), Plasmodium falciparum 3D7 (PF3D7_0213400) (UniProt Q7YTF7); assay: inhibition of Plasmodium PK7 catalytic activity – biochemical, TCAMS antimalarial set, Kinase-Glo luminescence (AID 1159587); conditions: recombinant PfPK7, Kinase-Glo ATP depletion luminescence
[8] = target: Calcium-dependent protein kinase 4 (Plasmodium falciparum (isolate 3D7)) (UniProt Q8IBS5); assay: PfCDPK4 kinase inhibitors, biochemical, TCAMS library (AID 1159588; cut-off not given, nearly all actives have IC50 up to about 0.91 µM); conditions: recombinant PfCDPK4, Kinase-Glo ATP depletion luminescence
Chain of Calcium-dependent protein kinase 4 (Plasmodium falciparum (isolate 3D7)) (Q8IBS5 whole entry, looked up): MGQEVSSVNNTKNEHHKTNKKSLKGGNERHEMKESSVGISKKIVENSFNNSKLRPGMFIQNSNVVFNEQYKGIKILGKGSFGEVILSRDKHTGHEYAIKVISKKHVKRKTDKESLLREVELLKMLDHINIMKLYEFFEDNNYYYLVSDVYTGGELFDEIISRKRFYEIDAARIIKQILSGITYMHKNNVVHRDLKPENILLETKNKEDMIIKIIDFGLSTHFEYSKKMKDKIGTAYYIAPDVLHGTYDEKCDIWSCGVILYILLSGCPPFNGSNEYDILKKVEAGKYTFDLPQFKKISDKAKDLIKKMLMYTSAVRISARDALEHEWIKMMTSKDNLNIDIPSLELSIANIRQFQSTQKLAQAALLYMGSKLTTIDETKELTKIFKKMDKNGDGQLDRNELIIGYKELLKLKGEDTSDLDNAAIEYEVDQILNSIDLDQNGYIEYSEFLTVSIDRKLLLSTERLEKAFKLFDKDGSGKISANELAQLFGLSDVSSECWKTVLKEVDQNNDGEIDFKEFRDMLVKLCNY

Chain of Calcium-dependent protein kinase 1 (Plasmodium falciparum (isolate 3D7)) (P62344 whole entry, looked up): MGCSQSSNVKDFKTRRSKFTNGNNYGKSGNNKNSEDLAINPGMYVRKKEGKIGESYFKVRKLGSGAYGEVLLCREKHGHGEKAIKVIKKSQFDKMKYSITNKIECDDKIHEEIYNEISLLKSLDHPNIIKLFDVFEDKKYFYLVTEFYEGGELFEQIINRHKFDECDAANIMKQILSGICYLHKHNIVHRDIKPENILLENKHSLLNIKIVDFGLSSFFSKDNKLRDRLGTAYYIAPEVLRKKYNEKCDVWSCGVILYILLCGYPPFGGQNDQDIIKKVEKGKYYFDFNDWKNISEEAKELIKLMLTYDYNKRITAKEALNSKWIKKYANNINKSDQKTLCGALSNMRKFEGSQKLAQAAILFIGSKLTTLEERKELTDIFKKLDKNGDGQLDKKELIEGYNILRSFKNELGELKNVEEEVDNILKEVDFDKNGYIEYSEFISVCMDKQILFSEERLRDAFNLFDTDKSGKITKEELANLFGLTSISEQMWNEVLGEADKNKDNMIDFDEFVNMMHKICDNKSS
Chain of L-lactate dehydrogenase (Plasmodium falciparum (isolate CDC / Honduras)) (Q27743 whole entry, looked up): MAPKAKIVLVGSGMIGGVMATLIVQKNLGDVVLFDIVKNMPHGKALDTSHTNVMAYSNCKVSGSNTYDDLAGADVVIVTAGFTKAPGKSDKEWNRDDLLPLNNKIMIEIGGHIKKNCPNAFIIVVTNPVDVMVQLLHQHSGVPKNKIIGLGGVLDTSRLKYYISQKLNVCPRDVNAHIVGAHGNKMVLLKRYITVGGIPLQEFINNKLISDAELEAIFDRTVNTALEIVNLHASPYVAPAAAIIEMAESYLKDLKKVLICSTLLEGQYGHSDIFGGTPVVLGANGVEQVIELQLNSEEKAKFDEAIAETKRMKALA
Chain of Plasmodium falciparum protein kinase 6 (PK6, PF3D7_1337100) (Q8IDW1 1-305): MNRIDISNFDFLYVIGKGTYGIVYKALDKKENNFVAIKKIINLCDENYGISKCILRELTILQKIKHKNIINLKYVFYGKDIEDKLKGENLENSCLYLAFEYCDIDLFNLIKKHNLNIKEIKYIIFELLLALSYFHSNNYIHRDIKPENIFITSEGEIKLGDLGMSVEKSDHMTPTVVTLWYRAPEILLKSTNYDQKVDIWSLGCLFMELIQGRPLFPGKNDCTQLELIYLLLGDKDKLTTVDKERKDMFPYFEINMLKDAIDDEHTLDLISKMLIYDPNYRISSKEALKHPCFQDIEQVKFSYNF
Chain of Protein kinase 7 (PK7), Plasmodium falciparum 3D7 (PF3D7_0213400) (Q7YTF7 1-343): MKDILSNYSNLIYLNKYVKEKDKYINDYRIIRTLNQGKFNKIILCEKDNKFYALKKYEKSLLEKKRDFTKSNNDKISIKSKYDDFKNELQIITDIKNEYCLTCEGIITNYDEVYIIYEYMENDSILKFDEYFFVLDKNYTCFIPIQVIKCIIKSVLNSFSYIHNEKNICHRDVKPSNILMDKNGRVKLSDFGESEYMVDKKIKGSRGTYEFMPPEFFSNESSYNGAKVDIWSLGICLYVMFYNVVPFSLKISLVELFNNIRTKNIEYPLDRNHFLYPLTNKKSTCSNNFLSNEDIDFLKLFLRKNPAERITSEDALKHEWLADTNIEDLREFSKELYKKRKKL

Cc1ccccc1C1CCN(C2CCC(NC(=O)/C=C/c3cc(F)ccc3C(F)(F)F)CC2)CC1 (stereo not given)
growth inhibition [1]: 25% | inhibition [2]: 90% (active) | inhibition [3]: 2% | growth inhibition [4]: 98% (active) | outcome [5]: inactive | outcome [6]: inactive | outcome [7]: inactive | outcome [8]: inactive

CC(O)C1CCCCN1C(=O)c1ccc(-c2ccc(-c3nc4ccccc4[nH]3)s2)cc1 (stereo not given)
growth inhibition [1]: 98% (active) | inhibition [2]: 33% | inhibition [3]: -2% | growth inhibition [4]: 101% (active) | outcome [5]: inactive | outcome [6]: inactive | outcome [7]: inactive | outcome [8]: inactive

Cc1ccc(CN2CCCCC(NC(=O)c3cc4ccccc4s3)C2)cc1 (stereo not given)
growth inhibition [1]: 8% | inhibition [2]: 9% | inhibition [3]: -1% | growth inhibition [4]: 94% (active) | outcome [5]: inactive | outcome [6]: inactive | outcome [7]: inactive | outcome [8]: inactive

Cc1ccc2nc(-c3ccc(C=CC(=O)NCc4ccc(Cl)c(Cl)c4)cc3)[nH]c2c1
growth inhibition [1]: 18% | inhibition [2]: 5% | inhibition [3]: -5% | growth inhibition [4]: 96% (active) | outcome [5]: inactive | outcome [6]: inactive | outcome [7]: inactive | outcome [8]: inactive

Cc1c(C)n(C2CCCCC2)c2ncnc(OC3CCN(CC(=O)N4CCCC4)CC3)c12
growth inhibition [1]: 59% (active) | inhibition [2]: 31% | inhibition [3]: -4% | growth inhibition [4]: 95% (active) | outcome [5]: inactive | outcome [6]: inactive | outcome [7]: inactive | outcome [8]: inactive

CCOc1ccc(Br)cc1/C=C/C(=O)Nc1ccc2c(c1)CN(C)CCC2
growth inhibition [1]: 37% | inhibition [2]: 18% | inhibition [3]: 1% | growth inhibition [4]: 97% (active) | outcome [5]: inactive | outcome [6]: inactive | outcome [7]: inactive | outcome [8]: inactive

CN1CCN(CCCN(Cc2csc(-c3ccc(CNCc4ccccc4)cc3)n2)S(=O)(=O)c2ccccc2)CC1
growth inhibition [1]: 78% (active) | inhibition [2]: 17% | inhibition [3]: 7% | growth inhibition [4]: 99% (active) | outcome [5]: inactive | outcome [6]: inactive | outcome [7]: inactive | outcome [8]: inactive

CCOc1c(CNCCCNc2cc(=O)c3ccccc3[nH]2)cc(I)cc1C(C)(C)C
growth inhibition [1]: 89% (active) | inhibition [2]: 17% | inhibition [3]: -4% | growth inhibition [4]: 102% (active) | outcome [5]: inactive | outcome [6]: inactive | outcome [7]: inactive | outcome [8]: inactive

O=C(Nc1cccc(CN2CCCN(Cc3ccccc3)CC2)c1)c1ccc(-c2ccccc2)cc1
growth inhibition [1]: 8% | inhibition [2]: 45% | inhibition [3]: -1% | growth inhibition [4]: 85% (active) | outcome [5]: inactive | outcome [6]: inactive | outcome [7]: inactive | outcome [8]: inactive

Nc1nc(N)c2c(ccc3c2ccn3C2CCCCC2)n1
growth inhibition [1]: 46% | inhibition [2]: 67% (active) | inhibition [3]: 0% | growth inhibition [4]: 97% (active) | outcome [5]: inactive | outcome [6]: inactive | outcome [7]: inactive | outcome [8]: inactive

O=C(N[C@@H](Cc1ccccc1)C(=O)NCCN1CCCCC1)c1ccc(O)c(-c2ccc(Cl)c(Cl)c2)c1
growth inhibition [1]: 97% (active) | inhibition [2]: 6% | inhibition [3]: -3% | growth inhibition [4]: 99% (active) | outcome [5]: inactive | outcome [6]: inactive | outcome [7]: inactive | outcome [8]: inactive

COc1ccc2c(NN=Cc3ccccc3[N+](=O)[O-])ccnc2c1
growth inhibition [1]: 97% (active) | inhibition [2]: 98% (active) | inhibition [3]: -3% | growth inhibition [4]: 102% (active) | outcome [5]: inactive | outcome [6]: inactive | outcome [7]: inactive | outcome [8]: inactive

COC(=O)C(NC(=O)c1ccc(-c2ccc(-c3nc4ccccc4[nH]3)s2)cc1)c1ccc(O)cc1 (stereo not given)
growth inhibition [1]: 49% | inhibition [2]: 99% (active) | inhibition [3]: 3% | growth inhibition [4]: 83% (active) | outcome [5]: inactive | outcome [6]: inactive | outcome [7]: inactive | outcome [8]: inactive

O=C(Nc1cccc(-c2ccc(-c3nc4ccc(C(F)(F)F)cc4[nH]3)cc2)c1)c1cccnc1
growth inhibition [1]: 97% (active) | inhibition [2]: 73% (active) | inhibition [3]: -9% | growth inhibition [4]: 101% (active) | outcome [5]: inactive | outcome [6]: inactive | outcome [7]: inactive | outcome [8]: inactive

CC(C)NCc1cc(Nc2ccnc3cc(Cl)ccc23)ccc1O
growth inhibition [1]: 100% (active) | inhibition [2]: 27% | inhibition [3]: 6% | growth inhibition [4]: 102% (active) | outcome [5]: inactive | outcome [6]: inactive | outcome [7]: inactive | outcome [8]: inactive

O=C(NC1CCN(CC2(c3ccc(Cl)cc3)CCCCC2)CC1)c1ccn[nH]1
growth inhibition [1]: 96% (active) | inhibition [2]: -3% | inhibition [3]: 4% | growth inhibition [4]: 98% (active) | outcome [5]: inactive | outcome [6]: inactive | outcome [7]: inactive | outcome [8]: inactive

CCOC(=O)c1ccc(NC(=O)Nc2ccc(-c3cccc(-c4nc5c(C)cccc5[nH]4)c3)cc2)cc1
growth inhibition [1]: 100% (active) | inhibition [2]: 91% (active) | inhibition [3]: -2% | growth inhibition [4]: 101% (active) | outcome [5]: inactive | outcome [6]: inactive | outcome [7]: inactive | outcome [8]: inactive

N#Cc1ccc2c(c1)CCN(CCC1CCC(NC(=O)c3cc4ccc(Br)cc4[nH]3)CC1)C2 (stereo not given)
growth inhibition [1]: 17% | inhibition [2]: 12% | inhibition [3]: -13% | growth inhibition [4]: 103% (active) | outcome [5]: inactive | outcome [6]: inactive | outcome [7]: inactive | outcome [8]: inactive

OC(CN1CCN(C2CCCCC2)CC1)Cn1c2ccccc2c2cc(Br)ccc21 (stereo not given)
growth inhibition [1]: 89% (active) | inhibition [2]: 14% | inhibition [3]: -2% | growth inhibition [4]: 97% (active) | outcome [5]: inactive | outcome [6]: inactive | outcome [7]: inactive | outcome [8]: inactive

O=C(NCCCCN1CCC(c2ccc3c(c2OC(=O)c2ccc(NC(=O)c4ccc(Cl)cc4)cc2)CCCC3)CC1)c1ccc(NC(=O)c2ccc(Cl)cc2)cc1
growth inhibition [1]: 99% (active) | inhibition [2]: 62% (active) | inhibition [3]: -2% | growth inhibition [4]: 101% (active) | outcome [5]: inactive | outcome [6]: inactive | outcome [7]: inactive | outcome [8]: inactive
